Among the data in PubChem BioAssay are composite z-score and z-score values, retold here.

For experiment [1], the system named is XIP peptide (Xip251-270) binding. In words: XIP fragment 251-270 binding compounds – biochemical, small-molecule microarray, fluorescence 635/667 nm, 0.1 µg/mL protein, primary screen (AID 1182). To be noted: fluorescent protein binding, 635 nm, higher = more signal, called active from +8 up or from −8 down.
A further experiment has as its system XIP peptide (Xip251-270). In words: compounds binding XIP fragment 251-270 – biochemical, small-molecule microarray, fluorescence 635/667 nm, 0.5 µg/mL protein, primary screen (AID 1183). To be noted: fluorescence 635 nm, higher = more signal.
The nature of experiment [2]: blood-stage malaria parasite viability loss – strain 3D7, DAPI fluorescence, 100 nL, primary screen (AID 1184).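 Further: parasites grown inside human red blood cells in medium with human serum.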 To be noted: P. falciparum 3D7 growth, 3 d, higher = more signal.
In experiment [3] the target is Homeobox protein Hox-A13 (Mus musculus) (UniProt Q62424). In words: disruptors of Hoxa13 oligonucleotide interaction – biochemical, fluorescence polarization, labeled oligonucleotide, primary screen (AID 1185). To be noted: Hoxa13:DNA binding, 15 min, higher = more signal, called active from +8 up or from −8 down.
Chain of Homeobox protein Hox-A13 (Mus musculus) (Q62424 whole entry, looked up): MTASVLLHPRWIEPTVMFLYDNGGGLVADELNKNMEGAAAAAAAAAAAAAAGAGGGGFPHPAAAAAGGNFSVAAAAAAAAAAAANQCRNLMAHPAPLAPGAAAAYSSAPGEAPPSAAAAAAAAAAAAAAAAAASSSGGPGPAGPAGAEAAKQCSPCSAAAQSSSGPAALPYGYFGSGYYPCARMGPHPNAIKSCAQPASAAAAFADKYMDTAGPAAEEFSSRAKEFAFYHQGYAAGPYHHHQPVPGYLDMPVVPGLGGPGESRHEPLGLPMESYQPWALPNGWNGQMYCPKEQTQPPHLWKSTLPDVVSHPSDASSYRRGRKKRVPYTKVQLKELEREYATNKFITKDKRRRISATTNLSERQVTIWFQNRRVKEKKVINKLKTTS
Experiment [4] in a line: blockers of DNA damage checkpoint Chk1 activation – imaging, HeLa, hydroxyurea, phospho-Chk1 antibody, percent positive cells, primary screen (AID 1186). To be noted: hydroxyurea-induced phospho-Chk1 immunofluorescence imaging, higher = more signal.
Experiment [5] in a line: blockers of DNA damage checkpoint Chk1 activation – imaging, HeLa, hydroxyurea, phospho-Chk1 nuclear intensity, primary screen (AID 1187). To be noted: hydroxyurea-induced phospho-Chk1 immunofluorescence imaging, higher = more signal.

Molecules are shown by their SMILES. Calls of active or inactive are those of the source. Unless noted, how the calls were made is not given here.

Take `C=CC[C@@H]1C=C[C@H](ON=Cc2ccc(C(=O)N3[C@H](c4ccc(C)cc4)[C@@H](C)CC[C@H]3C(=O)OC)cc2)[C@@H](CO)O1`: the composite z-score is -0.27 (inactive) in experiment [1] and 0.379 in the experiment with XIP peptide (Xip251-270). For the same compound, the z-score is 0.495 in experiment [2] and -6.28 (inactive) in experiment [3].

Regarding `O=C1[C@H]2[C@H]3[C@H](O)[C@H](O)CC(=NO[C@@H]4O[C@H](CO)[C@@H](O)[C@H](O)[C@H]4O)[C@@H]3CC[C@H]2C(=O)N1c1ccc(F)cc1F`, the composite z-score in experiment [1] was 0.34 (inactive); in the experiment with XIP peptide (Xip251-270), 0.225. In addition, the z-score in experiment [2] is 0.531; in experiment [3], 0.036 (inactive).

`Cc1cc2c(nc1C)CCCN2CC(C)ON=C1[C@H]2CCn3c(=O)n(-c4ccccc4)c(=O)n3[C@H]2[C@H](O)[C@@H]2O[C@H]12` (stereo not given in full): the composite z-score in experiment [1] is 0.117 (inactive); with XIP peptide (Xip251-270), 0.32. Further, the z-score in experiment [2] is 0.0318; in experiment [3], -8.15 (active).

With `CC(CCC(=O)OC[C@H]1O[C@H](C#Cc2ccccc2)C=C[C@@H]1Oc1ccc(C)cc1)=NOC[C@@H](O)COCc1ccco1`, the figures for the composite z-score (in experiment [1]; in the experiment on XIP peptide (Xip251-270)) were -0.729 (inactive) and -0.205, respectively. In addition, the results for the z-score in experiment [2] and in experiment [3] were 0.177 and -3.65 (inactive), respectively.

Regarding `O=C1CCCC2OC12C(O)CCc1ccccc1` (stereo not given), the composite z-score in experiment [1] was -0.128 (inactive); with XIP peptide (Xip251-270), -0.213. Further, the values for the z-score in experiment [2] and in experiment [3] were 0.307 and -0.663 (inactive), respectively.

`CO[C@H]1COC(=O)[C@@H]2CCCN2C(=O)CC=C[C@@H](C)[C@H](OC)COC(=O)CC=C[C@@H]1C`: the composite z-score is 0.371 (inactive) in experiment [1] and 0.298 with XIP peptide (Xip251-270). Besides, the figures for the z-score in experiment [2] and in experiment [3] were 0.372 and -0.346 (inactive), respectively.

Consider `COC(=O)C1=C(C)[C@@H](O)[C@@H](C)[C@H](c2c(OC)c(OC)c(C)c(OC)c2OC)O1`, for which the values for the composite z-score (in experiment [1]; in the experiment on XIP peptide (Xip251-270)) were -0.252 (inactive) and 0.562, respectively. Further, the results for the z-score in experiment [2] and in experiment [3] were -0.717 and -0.388 (inactive), respectively.

In the case of `COc1ccc(O[C@H]2C=C[C@@H](c3ccccc3)O[C@@H]2COC(=O)CCC(C)=NOCC[C@@H]2C=C[C@H](OC(C)=O)[C@@H](COC(C)=O)O2)cc1`, the results for the composite z-score (in experiment [1]; with XIP peptide (Xip251-270)) were 0.543 (inactive) and 0.0553, respectively. Further, the z-score in experiment [2] is -0.703; in experiment [3], -4.08 (inactive).

Regarding `O=C1[C@H]2[C@H]3[C@H](O)[C@H](O)CC(=NOCc4ccccc4)[C@H]3CC[C@H]2C(=O)N1c1ccc(F)cc1F`, the composite z-score in experiment [1] was -0.0939 (inactive); with XIP peptide (Xip251-270), 0.159. Further, the z-score in experiment [2] is -1.08; in experiment [3], 1.02 (inactive).

Take `CCN1C(=O)[C@H]2[C@H]3[C@H](O)[C@H](O)CC(=NOCc4ccccc4)[C@H]3CC[C@H]2C1=O`: the composite z-score in experiment [1] is -0.0513 (inactive); with XIP peptide (Xip251-270), 0.172. Besides, the z-score in experiment [2] is 0.783; in experiment [3], -1.15 (inactive).

In the case of `CC(=O)OC[C@H]1O[C@H](CCON=C[C@@H](C)[C@H](OCc2ccccc2)C(C)C)C=C[C@@H]1OC(C)=O`, the composite z-score in experiment [1] was 0.72 (inactive); in the experiment with XIP peptide (Xip251-270) it was 0.165. Further, the z-score is -0.219 in experiment [2] and -4.91 (inactive) in experiment [3].

As to `CCc1cc2c(nc1CC)CCN(CCC(C)=NOC[C@@H](O)COCc1ccco1)C2`, the composite z-score is 2.62 (inactive) in experiment [1] and 0.679 in the experiment on XIP peptide (Xip251-270). Besides, the z-score in experiment [2] was 0.15; in experiment [3], -6.02 (inactive).

Regarding `CC(C)=CCCC(C)=CCON=C1[C@H]2CCn3c(=O)n(C)c(=O)n3[C@H]2[C@H](O)[C@@H]2O[C@H]12`, the composite z-score is 0.258 (inactive) in experiment [1] and 0.246 in the experiment on XIP peptide (Xip251-270). For the same compound, the z-score was -1.55 in experiment [2] and -0.682 (inactive) in experiment [3].

Regarding `C=CC[C@@H]1C=C[C@H](ON=C2c3cc(OC)ccc3O[C@H](c3cccc(OC)c3)[C@H]2O)[C@@H](CO)O1`, the composite z-score in experiment [1] is 0.0897 (inactive); in the experiment with XIP peptide (Xip251-270) it was -0.479. The z-score in experiment [2] is 0.888; in experiment [3], -5.69 (inactive).

`CCOC(=O)NN=C1C[C@@H](O)[C@@H](O)[C@@H]2[C@@H]3C(=O)N(C4CCCCC4)C(=O)[C@@H]3CC[C@@H]12`: the composite z-score was 0.311 (inactive) in experiment [1] and 0.101 in the experiment on XIP peptide (Xip251-270). Moreover, the z-score in experiment [2] is 1.51; in experiment [3] it was -0.86 (inactive).

Take `C=COC[C@H]1CN2[C@@H](CC[C@@H](C)[C@@H]2c2ccc(Br)cc2)C(=O)O1`: the composite z-score in experiment [1] is 0.299 (inactive); in the experiment on XIP peptide (Xip251-270), 0.719. For the same compound, the z-score in experiment [2] was 0.0315; in experiment [3], -2.37 (inactive).

As for `COCC(=C=CC[C@@H](O)c1ccccc1OCCO)CCO`, the composite z-score in experiment [1] was 0.291 (inactive); with XIP peptide (Xip251-270), 0.0706. Also, the z-score in experiment [2] is -0.721; in experiment [3], -2.37 (inactive); in experiment [4] it was -0.595 (inactive); in experiment [5], -0.534 (inactive).
